Results: ChEMBL document CHEMBL4808148, “HDAC6 screening dataset using tau-based substrate in an enzymatic assay yields selective inhibitors and activators” (2021)
The whole screen tested about 5,600 compounds, of which about 150 (2.7%) showed an effect of 50% or more. Shown is part of a subset that was picked to be rich in strong results.

Target: T1, Protein deacetylase HDAC6 (Homo sapiens) (UniProt Q9UBN7)
T1 sequence (whole entry): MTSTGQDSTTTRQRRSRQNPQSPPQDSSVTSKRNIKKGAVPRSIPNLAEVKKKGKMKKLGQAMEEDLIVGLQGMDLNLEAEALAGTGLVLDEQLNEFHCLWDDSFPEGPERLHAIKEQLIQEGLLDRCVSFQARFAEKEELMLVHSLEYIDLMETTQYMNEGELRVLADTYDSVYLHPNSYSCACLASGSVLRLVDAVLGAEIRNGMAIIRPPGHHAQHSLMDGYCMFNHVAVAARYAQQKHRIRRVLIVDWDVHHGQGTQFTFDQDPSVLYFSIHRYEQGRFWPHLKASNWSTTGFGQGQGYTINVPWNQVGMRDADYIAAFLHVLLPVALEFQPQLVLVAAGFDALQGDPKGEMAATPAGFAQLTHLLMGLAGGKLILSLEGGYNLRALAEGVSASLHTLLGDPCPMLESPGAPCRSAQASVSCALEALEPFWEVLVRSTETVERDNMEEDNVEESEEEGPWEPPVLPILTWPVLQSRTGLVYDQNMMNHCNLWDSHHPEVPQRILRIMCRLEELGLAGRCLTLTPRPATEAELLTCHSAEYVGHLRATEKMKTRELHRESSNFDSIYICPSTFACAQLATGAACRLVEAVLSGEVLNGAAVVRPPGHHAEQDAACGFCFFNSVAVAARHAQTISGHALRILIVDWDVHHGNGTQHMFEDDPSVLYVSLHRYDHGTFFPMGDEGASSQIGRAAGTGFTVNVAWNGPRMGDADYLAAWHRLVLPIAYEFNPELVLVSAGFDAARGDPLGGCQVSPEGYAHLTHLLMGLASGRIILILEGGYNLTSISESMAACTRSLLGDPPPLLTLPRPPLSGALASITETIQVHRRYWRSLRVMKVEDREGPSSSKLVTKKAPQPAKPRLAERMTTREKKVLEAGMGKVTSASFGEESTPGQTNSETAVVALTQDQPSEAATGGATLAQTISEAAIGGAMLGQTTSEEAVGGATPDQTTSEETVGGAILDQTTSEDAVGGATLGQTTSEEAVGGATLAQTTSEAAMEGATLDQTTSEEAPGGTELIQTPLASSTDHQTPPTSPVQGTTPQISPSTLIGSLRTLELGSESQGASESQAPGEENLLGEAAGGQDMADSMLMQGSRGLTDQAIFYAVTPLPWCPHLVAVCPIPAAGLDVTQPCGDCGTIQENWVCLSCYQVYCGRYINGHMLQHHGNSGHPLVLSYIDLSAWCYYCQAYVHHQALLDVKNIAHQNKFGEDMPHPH
Conditions: at 10 µM

Row | Structure (SMILES) | inhibition
1 | COc1ccc(Cl)cc1[C@]1(F)C(=O)Nc2cc(C(F)(F)F)ccc21 | -2.57%
2 | O=C(NCC(=O)N1CCCCC1)Nc1ccc2nnsc2c1 | 4.96%
3 | N[C@H](C(=O)O)c1ccc(O)c(C(=O)O)c1 | -4.47%
4 | NC1(C(=O)N[C@@H](CCO)c2ccc(Cl)cc2)CCN(c2nc[nH]c3nccc2-3)CC1 | 5%
5 | C[C@@H]1CC(=O)c2c(ccc3c2C(=O)c2cccc(O)c2C3=O)C1 | 77.5%
6 | Cc1nc2ccccc2c(-c2ccc3c4c(ccnc24)CCO3)c1[C@H](OC(C)(C)C)C(=O)O | -1.87%
7 | CC(C)[C@@H](CS(=O)(=O)C(C)C)N1C(=O)[C@@](C)(CC(=O)O)C[C@H](c2cccc(Cl)c2)[C@H]1c1ccc(Cl)cc1 | -1.54%
8 | CC[C@]1(O)C[C@@H]2CN(CCc3c([nH]c4ccccc34)[C@@](C(=O)OC)(c3cc4c(cc3OC)N(C)[C@H]3[C@@](O)(C(N)=O)[C@H](O)[C@]5(CC)C=CCN6CC[C@]43[C@@H]65)C2)C1 | -4.06%
9 | O=C1Nc2ccccc2/C1=C1/Nc2ccccc2/C1=N\O | 36.4%
10 | COc1cc2nc(N3CCN(C(=O)COc4c(OC)cccc4C(C)C)CC3)nc(N)c2cc1OC | 4.56%
11 | O=C1c2cccc(O)c2C(=O)c2c(O)cccc21 | -4.52%
12 | O=C(O)CCCCN(CCc1ccccc1OCc1ccc(CCc2ccccc2)cc1)Cc1ccc(C(=O)O)cc1 | -4%
13 | Cc1nc(-c2ccc(OCC(C)C)c(C#N)c2)sc1C(=O)O | 98.8%
14 | O=c1c(-c2ccc(O)cc2)coc2c(C3OC(CO)C(O)C(O)C3O)c(O)ccc12 (stereo not drawn) | -5.66%
15 | COc1ccc2[nH]c(C(=O)c3ccccc3)cc2c1 | 73.2%
16 | COc1cccc(NC(=O)/C=C/c2ccc(Cl)cc2)c1 | 91.8%
17 | Cc1ccc2[nH]c(=O)c(C3=NN(C(=O)CCC(=O)O)C(c4ccc(Br)cc4)C3)c(-c3ccccc3)c2c1 (stereo not drawn) | -0.13%
18 | NC(=O)c1cccnc1 | 9.25%
19 | O=C(/C=C/c1ccc(O)c(O)c1)OCCc1ccccc1 | 13.8%
20 | N#C/C(=C\c1ccc(O)c(O)c1)C(=O)NCCCc1ccccc1 | 17.5%
21 | O=C1c2c(O)ccc(O)c2C(=O)c2c(NCCNCCO)ccc(NCCNCCO)c21 | 16%
22 | O=S(=O)(O)c1ccc2[nH]c(-c3ccccc3)nc2c1 | 94.7%
23 | CCOC(=O)COc1ccc2c(=O)cc(-c3ccccc3)oc2c1 | -3.12%
24 | CCCCc1nc(-c2ccc(OCCCN(CC)CC)cc2)cn1-c1ccc(Oc2ccc(Cl)cc2)cc1 | 9.56%
25 | c1ccc2c(c1)-c1nc-2nc2[nH]c(nc3nc(nc4[nH]c(n1)c1ccccc41)-c1ccccc1-3)c1ccccc21 | -0.22%
26 | CCCCn1ccc(N2CCC(c3ccccc3)CC2)c(Cl)c1=O | 42.8%
27 | Nc1nncs1 | 60.9%

Row | Structure (SMILES) | inhibition
28 | O=C(O)C(O)Cc1ccc(O)c(O)c1 (stereo not drawn) | 6.01%
29 | CC(C)Cc1ccc([C@@H](C)C(=O)NS(C)(=O)=O)cc1 | -2.75%
30 | CCCCC1OC(=O)c2ccccc21 (stereo not drawn) | 4.45%
31 | O=C(CCCCCCC(=O)NO)NO | 96.5%
32 | O=C(/C=C/c1ccccc1)NC(NC(=S)Nc1ccc(Cl)cc1)C(Cl)(Cl)Cl (stereo not drawn) | -0.27%
33 | Cc1ccc(S(=O)(=O)OCC(=O)Nc2ccc(C(=O)O)c(O)c2)cc1 | -5.6%
34 | Nc1nc(N)c2nc(-c3ccccc3)c(N)nc2n1 | 22%
35 | CC(C)(C)/[N+]([O-])=C/c1ccc(S(=O)(=O)O)cc1S(=O)(=O)O | -5.01%
36 | Nc1ccc(S(N)(=O)=O)cc1 | -5.55%
37 | N=C(N)Nc1ccc(Cl)cc1 | 0.23%
38 | Cc1cc(N2CCOCC2)ccc1Nc1nc(NC2CCCCC2)c2nc[nH]c2n1 | -0.21%
39 | CN(C)c1ccc2c(c1)Sc1cc(N(C)C)ccc1N2 | 32.3%
40 | Oc1ccc(/C=C/c2cc(O)cc(O)c2)cc1 | 85.4%
41 | O=C1c2ccccc2-n2c1nc1ccccc1c2=O | 68.6%
42 | CC[C@@H]1C[C@H](N(Cc2cc(C(F)(F)F)cc(C(F)(F)F)c2)C(C)=O)c2cc(C(F)(F)F)ccc2N1C(=O)OC(C)C | 88.1%
43 | CCCCOC(=O)c1cc2c(cn1)[nH]c1ccccc12 | 36%
44 | CS(=O)(=O)c1ccc(Oc2cc(F)cc(C#N)c2)c2c1[C@H](O)C(F)(F)C2 | -4.01%
45 | CN(C)C/C=C/C(=O)Nc1ccc(C(=O)Nc2cccc(Nc3ncc(Cl)c(-c4c[nH]c5ccccc45)n3)c2)cc1 | -4.86%
46 | C=C1C(=O)[C@@]23C(CC[C@@H]1[C@H]2O)[C@@]12CO[C@]3(O)[C@@H](O)[C@@H]1C(C)(C)CC[C@@H]2O (stereo partly drawn) | -6.66%
47 | COc1cc2c(c(OC)c1OC)-c1c(cc3c(c1OC)OCO3)C[C@@H](C)[C@@H](C)C2 | -5.94%
48 | CN(C)c1ccc(/C=C2\C(=O)Nc3ccccc32)cc1 | 96.3%
49 | CC(=O)Nc1ncc([N+](=O)[O-])s1 | -3.88%
50 | COc1cc2ncc(-c3ccccc3)nc2cc1OC | 97.5%
51 | CC[C@H](CC[C@@H](C)[C@H]1CC[C@H]2[C@@H]3CC=C4C[C@@H](O[C@@H]5O[C@H](CO)[C@@H](O)[C@H](O)[C@H]5O)CC[C@]4(C)[C@H]3CC[C@]12C)C(C)C | 2.47%
52 | COc1cc(Cc2cnc(N)nc2N)cc(OC)c1OC | -5.72%
53 | COc1ccc(-c2cc(=O)c3c(O)cc(O[C@@H]4O[C@H](CO[C@@H]5O[C@@H](C)[C@H](O)[C@@H](O)[C@H]5O)[C@@H](O)[C@H](O)[C@H]4O)cc3o2)cc1O | 8.42%
